Measurements: PubChem BioAssay (NCATS)
Records with an inconclusive call do not appear. The source made the active and inactive calls. Unless noted, the call rests on the fitted dose curve.

What was measured:
[1] = target: Catechol O-methyltransferase (Homo sapiens) (UniProt P21964); experiment: Confirmatory Screen for Target Class Profiling of Small Molecule Inhibitors of Methyltransferases (AID 1745852); settings: MTase-Glo luminescence, SAH detection, recombinant enzyme; measured here: COMT max response; stronger effect = lower value; further: potency means the concentration at half of the fitted maximal effect; on activity change, negative = inhibition: on the % scale 0 is the no-effect control and ±100 the full control effect
[2] = target: Guanidinoacetate N-methyltransferase (Homo sapiens) (UniProt Q14353); experiment: as above; settings: MTase-Glo luminescence, SAH detection, recombinant enzyme; activity change, negative = inhibition: at 57.3 µM (top of the series) unless noted; series mostly up to 57.3 µM
[3] = target: Nicotinamide N-methyltransferase (Homo sapiens) (UniProt P40261); experiment: as above; settings: MTase-Glo luminescence, SAH detection, recombinant enzyme; measured here: NNMT max response; stronger effect = lower value
[4] = target: Phenylethanolamine N-methyltransferase (Homo sapiens) (UniProt P11086); experiment: as above; settings: MTase-Glo luminescence, SAH detection, recombinant enzyme; measured here: PNMT max response; stronger effect = lower value
[5] = NCATS anti-infectives library activity on HEK293 viability as a counter-qHTS vs the C. elegans viability qHTS (AID 1745854; active means well fitted cell-killing curve with a large enough effect;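 further: HEK293 cells exposed to compounds for 24 hr before the viability read; on the % scale 0 is the no-effect control and ±100 the full control effect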); settings: HEK293 viability counter-screen; series mostly up to 41.8 µM
In short: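 HEK293 cells (1,500/well) exposed 24 hr at 37C to 1:5 titrations, up to 41.7 uM final; counter-screen to a C. elegans viability qHTS. Viability by CellTiter-Glo luminescence after 10 min at room temperature; digitonin as control.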

Phenylethanolamine N-methyltransferase (Homo sapiens), sequence (P11086 whole entry, looked up): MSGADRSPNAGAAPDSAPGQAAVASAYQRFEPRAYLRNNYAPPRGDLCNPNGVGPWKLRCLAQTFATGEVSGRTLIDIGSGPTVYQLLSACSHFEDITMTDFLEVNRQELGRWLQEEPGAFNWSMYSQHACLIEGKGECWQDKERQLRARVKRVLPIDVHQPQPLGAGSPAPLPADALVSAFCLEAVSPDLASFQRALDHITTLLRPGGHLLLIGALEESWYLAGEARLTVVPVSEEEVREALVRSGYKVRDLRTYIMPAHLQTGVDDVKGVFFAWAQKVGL
Catechol O-methyltransferase (Homo sapiens), sequence (P21964 whole entry, looked up): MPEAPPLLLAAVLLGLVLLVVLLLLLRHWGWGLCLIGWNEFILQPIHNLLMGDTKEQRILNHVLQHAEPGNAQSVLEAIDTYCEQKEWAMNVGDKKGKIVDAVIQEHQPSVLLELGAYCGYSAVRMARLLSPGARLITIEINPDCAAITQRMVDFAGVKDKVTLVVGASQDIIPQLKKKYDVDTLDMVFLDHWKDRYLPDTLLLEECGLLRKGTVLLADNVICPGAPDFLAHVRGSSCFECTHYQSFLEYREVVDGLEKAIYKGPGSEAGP
Nicotinamide N-methyltransferase (Homo sapiens), sequence (P40261 whole entry, looked up): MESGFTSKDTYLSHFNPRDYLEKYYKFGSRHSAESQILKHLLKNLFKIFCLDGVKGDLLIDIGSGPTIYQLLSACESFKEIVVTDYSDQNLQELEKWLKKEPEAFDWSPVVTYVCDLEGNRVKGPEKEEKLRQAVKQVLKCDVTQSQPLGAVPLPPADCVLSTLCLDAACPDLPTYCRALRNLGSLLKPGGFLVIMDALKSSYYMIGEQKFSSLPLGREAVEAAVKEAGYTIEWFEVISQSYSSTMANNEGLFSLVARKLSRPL

| SMILES | activity [1] [%] | activity change, negative = inhibition [2] | activity [3] [%] | activity [4] [%] | Potency [2] | Potency [5] |
| --- | --- | --- | --- | --- | --- | --- |
| COc1ccc(N2CCN(C(=O)c3cc(NC(C)=O)cc4nc(C)ccc34)CC2)cc1 | 1.89 | 4.56% | 4.7 | 7.32 |  |  |
| O=C(CCc1nnc2n(Cc3ccc(F)cc3)c(=O)c3ccccc3n12)NCCN1CCCC1 | -4.07 | -0.511% | -16.1 | 2.1 |  |  |
| CC(C)Cn1c(=O)c2ccccc2n2c(CCC(=O)Nc3ccc(F)c(F)c3)nnc12 | -1.85 | 1.46% | -38.2 | -5.35 |  |  |
| O=[S+]1([O-])NC2(CCCN(Cc3c(F)cccc3Cl)C2)COc2ccccc21 (stereo not given) | -6.32 | 2.18% | -5.33 | -3.56 |  |  |
| CC1(C(=O)NC2CCCCCC2)Cn2c(c(-n3cccc3)c3ccccc32)C(=O)N1CC1CCCO1 (stereo not given) | 4.7 | 0.126% | -46.9 | 0 |  |  |
| c1ccc(CNc2cc(-c3cc(N4CCCCC4)ncn3)c3cc[nH]c3n2)nc1 | -16.9 | -13.9% | -28.9 | -32 |  |  |
| O=C(Nc1ccc2c(N3CCCC3)ncnc2c1)c1cc(F)ccc1Cl | -8.67 | -7.52% | -15.4 | -17.8 |  |  |
| Cc1ccc2c(c1)c(-n1cccc1)c1n2CC(C)(C(=O)NC2CCCCC2)N(Cc2ccccn2)C1=O (stereo not given) | 4.89 | 0.484% | -16.5 | 0 |  |  |
| Cc1c(C(=O)O)ccc2c1N[C@@H](c1cccc(C(F)(F)F)c1)[C@H]1CC=C[C@@H]21 | -4.24 | -0.164% | -5.85 | -7.15 |  |  |
| CC1CCCCN1CCNC(=O)Cn1ccc2cc(S(=O)(=O)N3CCCCC3)ccc21 (stereo not given) | 0.614 | 0% | -0.249 | -1.89 |  |  |
| CN(C)CC1(O)CCC2(CCN(C(=O)c3cccn3C)CC2)CC1 | 7.38 | 3.21% | 3.1 | 9.04 |  |  |
| O=C(Cn1c(=O)oc2cc(S(=O)(=O)N3CCCC3)ccc21)Nc1cccc(Cl)c1 | -1.16 | 0% | 4.81 | -49.8 |  |  |
| Cc1nn(C(=O)CCC(=O)N2CCC(Cc3nncn3CC3CC3)CC2)c2ccccc12 | 6.63 | 3.09% | -59.9 | 7.75 |  |  |
| Cn1c(C(=O)NCCN2CCCCC2)cc2c1CCN(Cc1cccc(F)c1)C2 | 7.65 | 15.7% | 7.53 | 7.04 |  |  |
| COc1ccc(CNc2cc3c(cn2)CN(C)CCN3)cc1OC | 6.61 | 1.57% [at 85.7 µM] | 0.597 | 7.35 |  |  |
| COc1ccc(-c2nnn3c2nc(NCCc2ccc(OC)c(OC)c2)c2ccccc23)cc1 | -10.5 | -2.81% | -12.4 | -9.28 |  |  |
| Cn1c(=O)n(C)c2cc(S(=O)(=O)Nc3ccc(-c4nnc(-c5ccccc5)o4)c(Cl)c3)ccc21 | -28.6 | -7.85% | -40.4 | -17.1 |  |  |
| Cc1cccc(-c2nnc3n(CCc4ccccc4)c(=O)c4ccccc4n23)c1 | -4.01 |  | -11.5 | -10 | inactive |  |
| Cc1ccsc1CCNC(=O)Cn1c(=O)oc2cc(S(=O)(=O)N3CCCC3)ccc21 | -8.14 | -1.17% | -5.53 | -81.8 |  |  |
| COc1ccc(CN2C[C@@H](CO)[C@H](c3ccncc3)C2)c(OC)c1 | 7.35 | 7.27% | -21.3 | 8.2 |  |  |
| CCN(CC)CCNC(=O)CCCc1nnc2n3nc(-c4ccccc4)nc3c3ccccc3n12 | -2.75 | 0.717% | -0.56 | -1.77 |  |  |

| SMILES | activity [1] [%] | activity change, negative = inhibition [2] | activity [3] [%] | activity [4] [%] | Potency [2] | Potency [5] |
| --- | --- | --- | --- | --- | --- | --- |
| Cc1nc(NC(=O)C2CC(=O)N(c3n[nH]c4cc(Br)ccc34)C2)sc1C (stereo not given) | 11.1 | 3.17% | -94.1 | 7.69 |  |  |
| Cc1ccc(NC(=O)CSc2nnc3n(CC(C)C)c(=O)c4ccccc4n23)cc1 | 1.84 |  | -8.6 | -2.78 | inactive |  |
| CCN(CC)CCCNC(=O)CCc1nnc2n(Cc3ccccc3)c(=O)c3ccccc3n12 | 1.43 | 0% | -2.92 | 0.626 |  |  |
| CCCCN1C(=O)c2cc(C(=O)NCc3ccc(OC)cc3OC)nn2CC1(C)C(=O)NC1CCCC1 (stereo not given) | 0.43 | 0% | -36.8 | -3.65 |  |  |
| Cn1ccc(Nc2cc3c(cn2)CN(CCc2ccccc2)CCN3)n1 | -0.459 | -0.578% [at 85.7 µM] | -5.86 | -38.8 |  |  |
| Cc1ccc([C@@H]2CN(c3cc(N4CCC(O)CC4)ncn3)C[C@H]2N(C)C)cc1 | -2.09 | -0.694% | -5.73 | -0.207 |  |  |
| Cc1noc(C)c1-c1cnc(Nc2ccncc2)c2c1CCO2 | 0.912 | 1.39% [at 85.7 µM] | -6.04 | 2.25 |  |  |
| COc1ccccc1-c1[nH]nc2ncc(C(=O)NCC3CC3)nc12 | -33.3 | -13.8% [at 85.7 µM] | -16.5 | -40.5 |  |  |
| COC(=O)C(Cc1c[nH]c2ccccc12)NC(=O)c1ccccc1Br (stereo not given) | -2.16 | 0% | -4.76 | -7.16 |  |  |
| C[C@H]1CN(C(=O)Nc2ccc(F)cc2F)C[C@@H]1c1nc(-c2ccccc2)no1 | 6.81 |  | -92.4 | 9.33 | 0.769 µM (active) |  |
| Cc1ccc(C)c(N2CCN(C(=O)c3ccc4c(=O)[nH]c5c(C(=O)NC(C)C)sc(=S)n5c4c3)CC2)c1 | -41.7 | -2.19% | -76.8 | -17.9 |  |  |
| CC(=O)Nc1cccc(-c2cc3c(cn2)CN(Cc2ccccc2)CCN3)c1 | -2.16 | 0.249% [at 85.7 µM] | -13 | -14.8 |  |  |
| COc1ccc(CCNc2nc3c(S(=O)(=O)c4ccccc4)nnn3c3ccccc23)cc1OC | -10.7 | -7.04% | -17.5 | -12.4 |  |  |
| CC(=O)NC1CC2(CCN(Cc3ccc(O)cc3)CC2)c2ccccc21 (stereo not given) | 6.67 | 7.28% [at 85.7 µM] | 12.2 | 5.3 |  |  |
| O=S(=O)(c1ccc(Br)cc1)c1nnn2c1nc(NCCc1c[nH]c3ccccc13)c1ccccc12 | -1.9 | -2.1% | -1.21 | -6.06 |  |  |
| CCN(CC)Cc1cnc2c(C(=O)N3CCCN4CCC[C@H]4C3)cnn2c1 | -42.2 | 7.01% | 12.3 | 8.45 |  |  |
| CC(C)CCNC(=O)c1ccc2c(=O)[nH]c3c(C(=O)NC4CCCC4)sc(=S)n3c2c1 | -37.7 |  | -45.4 | -38.7 | 27.1 µM (active) |  |
| COC(=O)[C@@H]1Cc2ncn(Cc3ccc(Cl)cc3)c2CN1CCCc1ccccc1 | 0.13 | 2.15% [at 85.7 µM] | -17 | -1.27 |  |  |
| CC1CCCC(NC(=O)C2(C)Cn3c(cc4occc43)C(=O)N2Cc2ccco2)C1C (stereo not given) | -10.3 | -6.55% | -20.3 | -11.1 |  |  |
| O=C(CC1CCCC1)N1CCC(Nc2cccnc2)C1 (stereo not given) | -11 | -10.5% | -14.6 | -7.86 |  |  |
| Cc1cc(C)c(NS(=O)(=O)c2ccc3c(c2)n(C)c(=O)n3C)c(C)c1 | 0.505 | 0% | -39.4 | 0.178 |  |  |

| SMILES | activity [1] [%] | activity change, negative = inhibition [2] | activity [3] [%] | activity [4] [%] | Potency [2] | Potency [5] |
| --- | --- | --- | --- | --- | --- | --- |
| Cc1cc(F)ccc1NS(=O)(=O)c1ccc2[nH]c3c(c2c1)CCCC3 | 0 | 0.252% | -33.2 | 0 |  |  |
| CCCc1sc(NC(=O)C[C@H]2NC(=O)c3ccccc3NC2=O)nc1C(=O)OC | 4.16 | 2.83% | -4.71 | 3.73 |  |  |
| O=C(NCc1ccc(Cl)cc1)c1ccc2c(=O)[nH]c3c(C(=O)NC4CCCC4)sc(=S)n3c2c1 | -32.6 |  | -79.2 | -80.2 | 42.9 µM (active) |  |
| O=C(NCCCN1CCc2ccccc2C1)C1CCc2ncc(-c3ccc(F)cc3)n2C1 (stereo not given) | -4.39 | -6.35% | 3.39 | -4.05 |  |  |
| O=C(Cn1ccc2cc(S(=O)(=O)N3CCCCC3)ccc21)NCCCN1CCCCC1 | -5.54 | -0.43% | -8.24 | -7.19 |  |  |
| C1=C(c2nc(-c3ccncc3)cc3c2ccn3Cc2cccnc2)CCOC1 | -19 | -9.57% [at 85.7 µM] | -8.71 | -24.5 |  |  |
| O=C(Cn1c(=O)oc2cc(S(=O)(=O)N3CCCC3)ccc21)Nc1ccc(F)c(Cl)c1 | -3.81 | 1.53% | -2.29 | -63.9 |  |  |
| Cc1ccc(S(=O)(=O)c2nnn3c2nc(N2CCC(N4CCCCC4)CC2)c2ccccc23)cc1C | -1.85 | 0% | -9.07 | -3.83 |  |  |
| c1ccc(-c2[nH]nc3ncc(-c4cn[nH]c4)nc23)cc1 | -73.4 |  | -59.9 | -83.4 | 31.2 µM (active) |  |
| Cn1cc2c3c(cccc31)CN(C(=O)c1ccccc1F)CC2 | -1.46 | 8.53% | -50.7 | -0.857 |  |  |
| Cn1ncc2c(N3CCN(S(N)(=O)=O)CC3)nc(C3CCCC3)nc21 | -8.84 | -4.64% | -39.7 | -18 |  |  |
| O=c1c2ccccc2n2c(-c3cc(Cl)ccc3O)nnc2n1Cc1ccc(F)cc1 | -12.1 |  | -13.1 | -27.8 | 27.1 µM (active) |  |
| CCOc1c(CN(C)C(=O)Cn2cccc(OC)c2=O)cccc1OC | 0.499 | -5.47% | -3.91 | 0.0949 |  |  |
| O=C(CCc1nnc2n(Cc3ccccc3Cl)c(=O)c3ccccc3n12)NCCc1c[nH]c2ccccc12 | 4.12 | 0% | -2.9 | -5.42 |  |  |
| CC(C)Cn1c(=O)c2ccccc2n2c(CCC(=O)N3CCN(Cc4ccccc4)CC3)nnc12 | 0.0224 | 2.81% | -55.9 | -3.34 |  |  |
| CCCC1c2cccn2CCN1C(=O)Nc1ccc(OC)cc1 (stereo not given) | -6.82 | -3.73% | -13.3 | -7.43 |  |  |
| Cc1nc2ccccc2c(-c2ccc3c(c2)CCCO3)c1C(OC(C)(C)C)C(=O)O (stereo not given) |  |  |  |  |  | inactive |
| CC(=O)Nc1ccc(C)c(C(=O)N[C@H](C)c2cccc3ccccc23)c1 |  |  |  |  |  | inactive |
| O=C(O)/C(S)=C/c1c[nH]c2ccc(F)cc12 |  |  |  |  |  | inactive |
